Source: PubChem BioAssay
Active and inactive are the calls of the source.

Legend:
[1] = test system: PRMT1 (protein arginine N-methyltransferase 1); test: small molecules binding arginine methyltransferase PRMT1 – biochemical, small-molecule microarray, 635 nm fluorescence, primary screen (AID 1088); details: higher = more signal;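 further: binding of Prmt1 protein to compounds spotted on small-molecule microarray slides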
[2] = growth effects on S. cerevisiae YJM789 – YJM789 clinical isolate, OD600, 24 h, basal, primary screen (AID 1089); details: higher = more signal, called active from +8 up or from −8 down;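 further: growth of clinical yeast isolate S. cerevisiae YJM 789 seeded 1000 cells per well; test concentration not given here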
[3] = S. pombe growth modifiers, basal conditions – strain 972, OD600, 24 h, no modulator, primary screen (AID 1090);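 further: basal condition with compound alone and no growth modifier present; test concentration not given here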; details: S. pombe 972 growth, higher = more signal, called active from +8 up or from −8 down
[4] = budding yeast growth modifiers under rapamycin – strain BY4716, OD600, 96 h, primary screen (AID 1091); further: test concentration not given here; details: S. cerevisiae BY4716 + rapamycin, higher = more signal, called active from +8 up or from −8 down
[5] = biological target: Torsin-1A-interacting protein 2 (Homo sapiens) (UniProt Q8NFQ8); test: small molecules binding lysate-expressed LULL1 – cell lysate, human LULL1 lysate, 635/667 nm fluorescence, primary screen (AID 1092); details: small-molecule microarray, hLULL1 lysate binding, 635 nm fluorescence; higher = more signal;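 further: probe is lysate of COS7 cells overexpressing human LULL1; score merges per-feature 667 nm fluorescence with signal-to-noise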
[6] = optical density change of DRC41 E. coli – strain DRC41, OD650, 24 h, E. coli filamentation project, primary screen (AID 1093);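 further: MC1000 strain lacking acrAB efflux and sulA so SOS filamentation is blocked; test concentration not given here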; details: E. coli DRC41 growth, higher = more signal, called active from +8 up or from −8 down
[7] = probe aLefty2 binding to arrayed compounds – biochemical, biotinylated probe, 635/667 nm fluorescence, primary screen (AID 1094); details: small-molecule microarray, higher = more signal;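 further: score merges spot fluorescence near 667 nm with spot signal-to-noise ratio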
[8] = test system: Noggin (protein binding on small-molecule microarray); test: small molecules binding Noggin protein – biochemical, 635/667 nm fluorescence, primary screen (AID 1095); details: 635 nm fluorescence, higher = more signal;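 further: score merges 667 nm feature fluorescence with signal to noise over triplicate slides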
[9] = biological target: Neurogenic locus notch homolog protein 3 (Homo sapiens) (UniProt Q9UM47); test: small molecules binding NOTCH3 protein – biochemical, 635/667 nm fluorescence, primary screen (AID 1096); details: small-molecule microarray, 635 nm fluorescence, higher = more signal
[10] = probe aEGFR binding to arrayed compounds – biochemical, biotinylated probe, 635/667 nm fluorescence, primary screen (AID 1097); details: small-molecule microarray, higher = more signal;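 further: probe is a biotinylated anti-EGFR antibody binding compounds printed on slides; score combines fluorescence near 667 nm and signal to noise of each spot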

Sequence of Torsin-1A-interacting protein 2 (Homo sapiens) (Q8NFQ8 whole entry, looked up): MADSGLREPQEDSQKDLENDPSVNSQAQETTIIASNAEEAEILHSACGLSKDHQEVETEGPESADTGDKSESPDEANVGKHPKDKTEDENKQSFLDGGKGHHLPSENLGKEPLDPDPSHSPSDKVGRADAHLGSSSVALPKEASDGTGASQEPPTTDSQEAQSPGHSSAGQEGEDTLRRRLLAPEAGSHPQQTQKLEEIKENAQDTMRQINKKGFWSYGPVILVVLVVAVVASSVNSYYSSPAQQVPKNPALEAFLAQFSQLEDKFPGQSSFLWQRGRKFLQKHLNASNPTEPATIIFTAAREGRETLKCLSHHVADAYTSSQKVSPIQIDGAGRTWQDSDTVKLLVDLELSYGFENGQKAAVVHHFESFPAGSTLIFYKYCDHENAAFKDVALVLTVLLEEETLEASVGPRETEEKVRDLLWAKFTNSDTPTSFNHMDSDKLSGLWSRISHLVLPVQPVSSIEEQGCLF
Sequence of Neurogenic locus notch homolog protein 3 (Homo sapiens) (Q9UM47 whole entry, looked up): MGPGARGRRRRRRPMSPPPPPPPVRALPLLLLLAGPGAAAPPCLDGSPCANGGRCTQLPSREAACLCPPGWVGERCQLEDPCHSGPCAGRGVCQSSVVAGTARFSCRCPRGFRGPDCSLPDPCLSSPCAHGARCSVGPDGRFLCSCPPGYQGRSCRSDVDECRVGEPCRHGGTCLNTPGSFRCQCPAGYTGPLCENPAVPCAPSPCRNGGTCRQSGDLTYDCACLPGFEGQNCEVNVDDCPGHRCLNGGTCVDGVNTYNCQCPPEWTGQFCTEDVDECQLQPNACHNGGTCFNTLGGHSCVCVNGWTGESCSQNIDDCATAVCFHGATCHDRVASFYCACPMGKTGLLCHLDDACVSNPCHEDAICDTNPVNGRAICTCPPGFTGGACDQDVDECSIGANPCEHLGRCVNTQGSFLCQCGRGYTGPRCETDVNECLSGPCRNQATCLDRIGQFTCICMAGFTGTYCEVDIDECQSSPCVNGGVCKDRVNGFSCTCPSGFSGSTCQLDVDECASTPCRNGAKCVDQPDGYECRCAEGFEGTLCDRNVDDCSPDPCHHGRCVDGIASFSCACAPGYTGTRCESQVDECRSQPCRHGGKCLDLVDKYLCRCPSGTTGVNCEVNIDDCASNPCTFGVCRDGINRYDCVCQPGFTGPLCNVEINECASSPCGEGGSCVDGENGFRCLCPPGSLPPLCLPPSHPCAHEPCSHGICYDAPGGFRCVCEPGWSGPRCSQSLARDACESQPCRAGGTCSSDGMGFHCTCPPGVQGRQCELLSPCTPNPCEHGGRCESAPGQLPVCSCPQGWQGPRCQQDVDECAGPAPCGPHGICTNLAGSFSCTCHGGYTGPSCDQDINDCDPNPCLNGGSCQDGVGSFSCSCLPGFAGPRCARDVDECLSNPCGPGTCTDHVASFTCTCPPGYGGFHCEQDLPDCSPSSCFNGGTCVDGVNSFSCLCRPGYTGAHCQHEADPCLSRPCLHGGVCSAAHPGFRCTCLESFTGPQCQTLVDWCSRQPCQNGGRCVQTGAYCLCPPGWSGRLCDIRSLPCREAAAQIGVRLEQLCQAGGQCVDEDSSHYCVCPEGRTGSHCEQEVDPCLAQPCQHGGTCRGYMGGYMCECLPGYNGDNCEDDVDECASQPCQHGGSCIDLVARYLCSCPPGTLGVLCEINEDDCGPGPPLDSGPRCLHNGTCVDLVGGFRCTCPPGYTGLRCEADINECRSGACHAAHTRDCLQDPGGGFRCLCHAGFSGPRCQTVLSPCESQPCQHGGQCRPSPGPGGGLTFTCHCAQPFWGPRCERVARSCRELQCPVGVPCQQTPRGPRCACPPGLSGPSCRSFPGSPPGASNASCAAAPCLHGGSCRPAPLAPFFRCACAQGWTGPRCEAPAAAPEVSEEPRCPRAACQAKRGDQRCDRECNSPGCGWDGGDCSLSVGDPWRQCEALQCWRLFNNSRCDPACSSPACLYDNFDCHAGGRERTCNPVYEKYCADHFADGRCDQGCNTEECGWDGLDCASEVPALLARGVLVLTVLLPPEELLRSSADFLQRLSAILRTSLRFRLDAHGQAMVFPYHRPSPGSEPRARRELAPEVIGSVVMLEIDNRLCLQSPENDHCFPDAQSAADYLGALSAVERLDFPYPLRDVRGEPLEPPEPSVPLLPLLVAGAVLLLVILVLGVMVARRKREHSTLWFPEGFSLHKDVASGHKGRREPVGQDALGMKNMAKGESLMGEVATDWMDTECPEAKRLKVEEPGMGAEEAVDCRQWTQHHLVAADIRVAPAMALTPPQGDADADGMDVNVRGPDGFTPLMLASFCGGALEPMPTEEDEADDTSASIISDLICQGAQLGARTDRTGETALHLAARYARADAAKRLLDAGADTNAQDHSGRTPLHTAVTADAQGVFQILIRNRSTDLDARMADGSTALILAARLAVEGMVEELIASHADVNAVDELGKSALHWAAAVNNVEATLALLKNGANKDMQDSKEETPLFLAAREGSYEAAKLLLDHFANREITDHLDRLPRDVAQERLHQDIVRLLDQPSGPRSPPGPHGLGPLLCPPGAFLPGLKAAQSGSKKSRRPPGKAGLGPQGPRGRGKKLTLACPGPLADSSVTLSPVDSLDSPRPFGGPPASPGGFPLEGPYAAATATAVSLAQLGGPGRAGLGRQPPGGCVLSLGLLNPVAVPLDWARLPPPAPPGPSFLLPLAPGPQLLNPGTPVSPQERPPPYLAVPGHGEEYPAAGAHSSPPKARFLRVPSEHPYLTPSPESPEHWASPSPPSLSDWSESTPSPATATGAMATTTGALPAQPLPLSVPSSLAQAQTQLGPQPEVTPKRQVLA

Row | SMILES | composite z-score [1] | z-score [2] | z-score [3] | z-score [4] | composite z-score [5] | z-score [6] | composite z-score [7] | composite z-score [8] | composite z-score [9] | composite z-score [10]
1 | [N-]=[N+]=Nc1ccccc1[C@H]1OC(c2ccc(OCCCO)cc2)=N[C@@]1(Cc1ccccc1)C(=O)N1CCOCC1 | 1.46 | -1.44 (inactive) | -1.02 (inactive) | 1.91 (inactive) | 3.23 | 0.551 (inactive) | 0.275 | 0.449 | 1.15 | 0.0881
2 | CC(C)NC(=O)[C@@]1(Cc2ccccc2I)c2ccccc2C(=O)N(Cc2ccccc2Cl)[C@H]1c1ccc(CO)cc1 | 1.51 | 1.14 (inactive) | -0.199 (inactive) | 1.39 (inactive) | 2.59 | -0.406 (inactive) | -0.0441 | 0.607 | 1.08 | -0.0181
3 | COc1cc(CO)cc(I)c1O[C@H]1C=C(C(=O)NCCO)C[C@@H](NC[C@@H]2CCCO2)[C@@H]1O | 1.35 | -0.396 (inactive) | -0.424 (inactive) | -0.0698 (inactive) | 1.91 | 1.6 (inactive) | -0.17 | 1.26 | 0.554 | -0.0033
4 | CO[C@H]1O[C@H](CO)[C@@H](OC(=O)Nc2ccccc2-c2ccccc2)[C@H](OC(=O)Nc2ccccc2-c2ccccc2)[C@@H]1OC(=O)Nc1ccccc1-c1ccccc1 | 1.54 | 1.95 (inactive) | 0.181 (inactive) | 7.28 (inactive) | 2.96 | 1.59 (inactive) | -0.0569 | 0.761 | 1.08 | -0.0757
5 | COc1ccc([Si](C)(C)[C@@H]2[C@@H](CCn3cc([C@H](O)c4ccccc4)nn3)O[C@]3(C(=O)N(Cc4cccc(N5CCC5=O)c4)c4ccccc43)[C@H]2C)cc1 | -0.284 | -0.442 (inactive) | 1.23 (inactive) | 2.14 (inactive) | 0.167 | -0.546 (inactive) | -0.0956 | 0.459 | -0.468 | -0.0267
6 | CC(C)=CCCC(C)=CC(O)C1C=CC2C(=O)N(c3ccccc3)C(=O)C2N1Nc1ccc(C(C)C)cc1 (stereo not given) | 0.629 | 0.437 (inactive) | 0.834 (inactive) | 1.07 (inactive) | 3 | -0.589 (inactive) | 0.0937 | 0.0026 | 1.05 | -0.0234
7 | CN(C)CCCCCCNC(=O)[C@@H]1C[C@@H]2C(=O)N3CCC[C@H]3C(=O)N2[C@@H]1c1ccc(O)cc1 | 1.53 | -3.92 (inactive) | -0.974 (inactive) | -0.982 (inactive) | 2.51 | 0.434 (inactive) | 0.312 | 1.5 | 1.05 | 0.28
8 | C=CCNC(=O)[C@@H]1[C@H]2C(=O)O[C@H](c3ccccc3)[C@H](c3ccccc3)N2[C@H](c2ccc(OCCO)cc2)[C@@]12C(=O)N(C(=O)OCCOC)c1ccc(C#CCNC(N)=O)cc12 | 1.4 | 2.15 (inactive) | -0.221 (inactive) | 3.97 (inactive) | 1.61 | 1.98 (inactive) | 0.0565 | 0.954 | 1.13 | -0.0069
9 | CCCC[C@H]1C[C@@H]1[C@@H]1N(P(=O)(c2ccccc2)c2ccccc2)C[C@@](O)(c2ccccc2)CC12CC2 | 0.761 | -0.841 (inactive) | -7.02 (inactive) | 32.9 (active) | 3.06 | -0.931 (inactive) | 0.356 | -0.695 | -0.317 | 0.0144
10 | COCCOC(=O)N1C(=O)[C@@]2(c3ccccc31)[C@H](C(=O)N1CCc3cc(OC)c(OC)cc3C1)[C@H]1C(=O)O[C@H](c3ccccc3)[C@H](c3ccccc3)N1[C@@H]2c1ccc(O)cc1 | 1.51 | -0.654 (inactive) | 0.194 (inactive) | 1.8 (inactive) | 2.85 | 2.31 (inactive) | 0.206 | 1.39 | 0.806 | 0.0383
11 | COC(=O)c1c2oc(c1C(=O)OC)C(=O)NC1(CCCCC1)c1cn(nn1)C[C@H](Cc1ccccc1)NC(=O)N[C@H](CO)CC2 | 1.27 | 0.517 (inactive) | 0.718 (inactive) | -0.466 (inactive) | 2.86 | 1.52 (inactive) | -0.186 | 0.322 | 0.705 | -0.171
12 | O=C1NC(=O)C2C1C=CC(C(O)c1ccc(-c3ccccc3)s1)N2Nc1ccc(Cl)cc1Cl (stereo not given) | 0.193 | -0.863 (inactive) | -1.76 (inactive) | 1.58 (inactive) | 3.07 | -1.25 (inactive) | 0.214 | 0.23 | 0.983 | -0.106
13 | O=C1[C@@]23C=C(Br)[C@H](C[C@@H]2COC3)[C@]12CO2 | -1.63 | -0.241 (inactive) | -9 (active) | 0.403 (inactive) | 0.246 | -0.366 (inactive) | -0.14 | -1.31 | -1.5 | -0.272
14 | CCCC1(C(=O)OC)C=C2C(=C(c3ccccc3)C(=O)C2C)CN1 (stereo not given) | -0.406 | 0.283 (inactive) | 0.312 (inactive) | 0.763 (inactive) | 1.64 | -0.375 (inactive) | 0.248 | -0.533 | 0.0144 | 0.0384
15 | CCCCN1CC=CC23O[C@@H]4C=CCOC(=O)[C@@H]4[C@H]2C(=O)N(CCCCCCO)[C@@H]3C1=O (stereo not given in full) | -0.598 | -0.992 (inactive) | -0.053 (inactive) | -0.362 (inactive) | 1.57 | -0.44 (inactive) | -0.0665 | -1.84 | -0.61 | -0.244
16 | [N-]=[N+]=NCc1ccccc1[C@@H]1OC(c2ccc(OCCCO)cc2)=N[C@]1(CCS(=O)(=O)c1ccccc1)C(=O)N1CCCCC1 | 1.56 | -0.238 (inactive) | 0.454 (inactive) | 1.44 (inactive) | 2.94 | 0.622 (inactive) | 0.0563 | 0.36 | 1.02 | 0.208
